Assay results reported in PubChem BioAssay AID1159580 (chemical genetic matrix, 2015).
Out of some 5,500 compounds screened, about 2,000 (36%) were called active. Inconclusive results (about 18%) are left out. Cut-off read from the data, not from the text of the source: active = normalized growth mostly below about 0.91 (no sharp cut-off); inconclusive = no clear call, values can overlap the other calls; inactive = mostly above about 0.92. Some of the results follow.

Experiment: chemical genetic growth profiling, strain panel (AID 1159580);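 note: tested at 20 µM; growth read once vehicle control cultures reached saturation at 30 °C; 1 = growth at the plate median or of vehicle wells; lower values mean less growth of the strain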
Conditions: growth OD

Measured: normalized growth

CC[C@H]1OC(=O)[C@H](C)[C@@H](O[C@H]2C[C@@](C)(OC)[C@@H](O)[C@H](C)O2)[C@H](C)[C@@H](O[C@@H]2O[C@H](C)C[C@H](N(C)C)[C@H]2O)[C@](C)(O)C[C@@H](C)[C@@H]2N[C@@H](COCCOC)O[C@H]([C@H]2C)[C@]1(C)O
inactive: S. cerevisiae deletion strains, locus YJR075W, strain HOC1, stronger effect = lower value 1.05 | S. cerevisiae deletion strains, locus YKL009W, strain mrt4, stronger effect = lower value 1.03 | S. cerevisiae deletion strains, locus YKL068W, stronger effect = lower value 1 | S. cerevisiae deletion strains, locus YKL085W, strain MDH1 (second series), stronger effect = lower value 0.976 | S. cerevisiae deletion strains, locus YKL085W, strain MDH1, stronger effect = lower value 0.976 | S. cerevisiae deletion strains, locus YKL160W, strain elf1, stronger effect = lower value 1 | S. cerevisiae deletion strains, locus YKR001C, strain vps1, stronger effect = lower value 1.01 | S. cerevisiae deletion strains, locus YKR026C, strain gcn3, stronger effect = lower value 0.987 | S. cerevisiae deletion strains, locus YKR091W, strain srl3, stronger effect = lower value 0.997 | S. cerevisiae deletion strains, locus YLL001W, strain dnm1, stronger effect = lower value 0.991 | S. cerevisiae deletion strains, locus YLL026W, stronger effect = lower value 0.984 | S. cerevisiae deletion strains, locus YLL041C, strain sdh2, stronger effect = lower value 0.986 | S. cerevisiae deletion strains, locus YLR027C, strain aat2, stronger effect = lower value 0.991 | S. cerevisiae deletion strains, locus YLR039C, strain RIC1, stronger effect = lower value 0.982 | S. cerevisiae deletion strains, locus YLR058C, strain SHM2, stronger effect = lower value 1.02 | S. cerevisiae deletion strains, locus YLR102C, strain apc9, stronger effect = lower value 1.01 | S. cerevisiae deletion strains, locus YLR113W, strain HOG1, stronger effect = lower value 1.04 | S. cerevisiae deletion strains, locus YLR221C, strain rsa3, stronger effect = lower value 0.993 | S. cerevisiae deletion strains, locus YLR258W, strain gsy2, stronger effect = lower value 1 | S. cerevisiae deletion strains, locus YLR262C, strain YPT6 (second series), stronger effect = lower value 0.985 | S. cerevisiae deletion strains, locus YLR262C, strain YPT6, stronger effect = lower value 1.01 | S. cerevisiae deletion strains, locus YLR268W, strain sec22, stronger effect = lower value 0.999 | S. cerevisiae deletion strains, locus YLR320W, strain mms22, stronger effect = lower value 0.991 | S. cerevisiae deletion strains, locus YLR330W, strain CHS5, stronger effect = lower value 1.01 | S. cerevisiae deletion strains, locus YLR342W, strain FKS1 (second series), stronger effect = lower value 1.02 | S. cerevisiae deletion strains, locus YLR342W, strain FKS1, stronger effect = lower value 0.992 | S. cerevisiae deletion strains, locus YLR357W, strain rsc2, stronger effect = lower value 0.958 | S. cerevisiae deletion strains, locus YLR370C, strain arc18, stronger effect = lower value 0.989 | S. cerevisiae deletion strains, locus YLR371W, strain rom2, stronger effect = lower value 1 | S. cerevisiae deletion strains, locus YLR384C, strain iki3, stronger effect = lower value 0.993 | S. cerevisiae deletion strains, locus YLR418C, strain cdc73, stronger effect = lower value 0.996 | S. cerevisiae deletion strains, locus YML016C, strain PPZ1, stronger effect = lower value 1.01 | S. cerevisiae deletion strains, locus YML032C, strain rad52, stronger effect = lower value 0.999 | S. cerevisiae deletion strains, locus YML120C, strain ndi1, stronger effect = lower value 0.997 | S. cerevisiae deletion strains, locus YML124C, strain tub3, stronger effect = lower value 1 | S. cerevisiae deletion strains, locus YMR058W, strain fet3, stronger effect = lower value 0.997 | S. cerevisiae deletion strains, locus YMR078C, strain ctf18, stronger effect = lower value 1.01 | S. cerevisiae deletion strains, locus YMR125W, strain sto1, stronger effect = lower value 0.992 | S. cerevisiae deletion strains, locus YMR129W, stronger effect = lower value 1 | S. cerevisiae deletion strains, locus YMR205C, strain PFK2, stronger effect = lower value 0.969 | S. cerevisiae deletion strains, locus YMR223W, strain ubp8, stronger effect = lower value 1.02 | S. cerevisiae deletion strains, locus YMR231W, strain pep5, stronger effect = lower value 0.993 | S. cerevisiae deletion strains, locus YMR263W, strain SAP30, stronger effect = lower value 1.03 | S. cerevisiae deletion strains, locus YMR307W, strain GAS1, stronger effect = lower value 0.919 | S. cerevisiae deletion strains, locus YNL067W, strain RPL9B, stronger effect = lower value 1.04 | S. cerevisiae deletion strains, locus YNL071W, strain lat1, stronger effect = lower value 0.999 | S. cerevisiae deletion strains, locus YNL128W, strain TEP1, stronger effect = lower value 1.02 | S. cerevisiae deletion strains, locus YNL183C, strain NPR1, stronger effect = lower value 0.96 | S. cerevisiae deletion strains, locus YNL209W, strain ssb2, stronger effect = lower value 0.988 | S. cerevisiae deletion strains, locus YNL233W, strain BNI4, stronger effect = lower value 1.03 | S. cerevisiae deletion strains, locus YNL248C, strain rpa49, stronger effect = lower value 0.975 | S. cerevisiae deletion strains, locus YNL250W, strain rad50, stronger effect = lower value 1.01 | S. cerevisiae deletion strains, locus YNL271C, strain bni1, stronger effect = lower value 1.01 | S. cerevisiae deletion strains, locus YNL298W, strain CLA4, stronger effect = lower value 1 | S. cerevisiae deletion strains, locus YNL307C, strain MCK1, stronger effect = lower value 1 | S. cerevisiae deletion strains, locus YNL322C, strain KRE1 (second series), stronger effect = lower value 0.995 | S. cerevisiae deletion strains, locus YNR049C, strain mso1, stronger effect = lower value 0.989 | S. cerevisiae deletion strains, locus YNR052C, strain pop2, stronger effect = lower value 1.01 | S. cerevisiae deletion strains, locus YOL006C, strain TOP1, stronger effect = lower value 1.09 | S. cerevisiae deletion strains, locus YOL012C, strain htz1 1.56 | S. cerevisiae deletion strains, locus YOL147C, strain pex11, stronger effect = lower value 1 | S. cerevisiae deletion strains, locus YOR001W, strain rrp6, stronger effect = lower value 0.986 | S. cerevisiae deletion strains, locus YOR061W, strain CKA2, stronger effect = lower value 1.02 | S. cerevisiae deletion strains, locus YOR069W, strain VPS5, stronger effect = lower value 1.01 | S. cerevisiae deletion strains, locus YOR070C, strain gyp1, stronger effect = lower value 0.999 | S. cerevisiae deletion strains, locus YOR080W, strain dia2, stronger effect = lower value 0.995 | S. cerevisiae deletion strains, locus YOR083W, strain WHI5, stronger effect = lower value 0.996 | S. cerevisiae deletion strains, locus YOR106W, strain vam3, stronger effect = lower value 0.999 | S. cerevisiae deletion strains, locus YOR136W, strain idh2, stronger effect = lower value 1 | S. cerevisiae deletion strains, locus YOR144C, strain elg1, stronger effect = lower value 1.01 | S. cerevisiae deletion strains, locus YOR184W, strain ser1, stronger effect = lower value 1 | S. cerevisiae deletion strains, locus YOR231W, strain MKK1, stronger effect = lower value 1.02 | S. cerevisiae deletion strains, locus YOR265W, strain rbl2, stronger effect = lower value 0.996 | S. cerevisiae deletion strains, locus YOR270C, strain vph1, stronger effect = lower value 0.978 | S. cerevisiae deletion strains, locus YOR290C, strain snf2, stronger effect = lower value 0.981 | S. cerevisiae deletion strains, locus YOR316C, strain cot1, stronger effect = lower value 1.01 | S. cerevisiae deletion strains, locus YPL051W, strain arl3, stronger effect = lower value 1.01 | S. cerevisiae deletion strains, locus YPL078C, strain atp4, stronger effect = lower value 0.995 | S. cerevisiae deletion strains, locus YPL106C, strain sse1, stronger effect = lower value 0.978 | S. cerevisiae deletion strains, locus YPL240C, strain hsp82, stronger effect = lower value 0.989 | S. cerevisiae deletion strains, locus YPL256C, strain CLN2, stronger effect = lower value 1.01 | S. cerevisiae deletion strains, locus YPR119W, strain clb2, stronger effect = lower value 1.01 | S. cerevisiae deletion strains, locus YPR141C, strain kar3, stronger effect = lower value 1.01 | S. cerevisiae deletion strains, locus YPR163C, strain tif3, stronger effect = lower value 1.02 | S. cerevisiae deletion strains, locus YPR167C, strain met16, stronger effect = lower value 0.996 | S. cerevisiae deletion strains, strain wtn01, stronger effect = lower value 1 | S. cerevisiae strains, strain wild type, stronger effect = lower value 1.02
